Screens from PubChem BioAssay.
PfHsp40 rescue: compounds rescuing yeast from Plasmodium falciparum HSP40 toxicity; S. cerevisiae expressing PfHsp40, growth rescue, ATP luminescence; 0.68% of 340,000 active; AID 504582; growth rescue, % at 12.5 µM; in the data active means growth rescue above about 28%, passing the limit was not always enough; inconclusive means no clear call, values can overlap the other calls;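 further: yeast W303a lacking pdr1 and pdr3 grown in galactose medium; growth measured after three days at 30 °C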
VHR inh abs: DUSP3 (human) phosphatase inhibition | P51452 | recombinant VHR phosphatase, pNPP absorbance | inhibition, % at 13.3 µM | 0.52% of 290,000 active; in the data active means inhibition above about 50%
Target sequence (P51452 whole entry, looked up): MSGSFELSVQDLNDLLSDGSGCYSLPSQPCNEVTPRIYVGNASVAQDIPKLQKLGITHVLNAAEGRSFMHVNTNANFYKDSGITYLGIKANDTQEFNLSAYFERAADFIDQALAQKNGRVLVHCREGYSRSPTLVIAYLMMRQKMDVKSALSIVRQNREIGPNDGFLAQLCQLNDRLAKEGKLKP
PrPC TRFRET: reduces human prion protein on the cell surface | P04156 | cell surface PrPC, TR-FRET read-out | inhibition, % at 13.8 µM | 0.43% of 370,000 active; in the data active means inhibition above about 24%; further: 0% = median of the test wells and 100% = reference compound wells
MazF activator: MazEF (E. coli) toxin RNase activation. P0AE70. FAM/BHQ RNA-DNA oligo cleavage fluorescence, 5 h. activation, % at 20 µM. 0.32% of 350,000 active. AID 504720; in the data active means activation above about 50%
Target sequence (P0AE70 whole entry, looked up): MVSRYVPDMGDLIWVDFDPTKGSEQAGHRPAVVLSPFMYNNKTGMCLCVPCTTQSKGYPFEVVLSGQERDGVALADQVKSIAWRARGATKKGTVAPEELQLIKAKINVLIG
PrP UTR inh: suppresses PrP 5' UTR mRNA reporter expression | cell-based PrP 5' UTR mRNA reporter, plate reader | inhibition, % (test concentration not listed) | 0.35% of 340,000 active | AID 488862; in the data active means inhibition above about 52%; further: 0 = median of the neutral control wells
BJeLR viability: BJeLR cell viability loss; BJeLR (HRASV12) viability, CellTiter-Glo ATP luminescence, 48 h; inhibition, % (concentration not given with the values); 0.17% of 300,000 active; AID 1554; in the data active means inhibition above about 50%; inconclusive means no clear call, values can overlap the other calls
Starred values were filed as active, the others as inactive; ? = inconclusive; . = no result given. An excerpt weighted towards active compounds, which were near 2.1% of everything screened.

SMILES	PfHsp40 rescue	VHR inh abs	PrPC TRFRET	MazF activator	PrP UTR inh	BJeLR viability
Cc1ccccc1OCC(O)CNC1CCC(NCC(O)COc2ccccc2C)CC1 (stereo not drawn)	-0.3	.	-1.2	22.3	7.3	89.4*
CC(=O)Nc1ccc(N2CCCC(C)C2)c([N+](=O)[O-])c1 (stereo not drawn)	0.2	20.8	-13.1	-2.5	-2.6	0.8
Cc1cc(=O)n2c3c(c4c(cc13)c(CN(C)C)cc(=O)n4C)OC2	-2.0	.	39.8*	0.6	-9.3	.
C#CCN1C(=O)S/C(=C\c2cc3c(cc2OC)OCO3)C1=O	-1.2	13.4	5.6	196.1*	-32.9	-0.8
CCN(CCNc1ccc([N+](=O)[O-])c2cccnc12)S(=O)(=O)c1ccccc1	0.8	17.6	3.6	138.3*	-41.4	4.8
Cc1nn(-c2ccccc2)c2nc(=O)n(-c3ccccc3)cc12	0.0	55.9*	-2.4	-2.8	-14.1	3.7
CCOC(=O)Cn1c2ccc(OC)cc2c2nc3ccccc3nc21	2.3	42.7	1.0	276.2*	-11.6	3.3
COc1ccc(OC)c(CCNC(=O)C(C)n2nc(C)c3c(C)n(-c4ccc(C)cc4)nc3c2=O)c1 (stereo not drawn)	1.0	55.6*	5.3	10.7	-22.1	2.2
O=S(=O)(Nc1cc(Sc2cccc3cccnc23)c(O)c2ccccc12)c1ccccc1	.	5.1	12.9	.	.	125.2*
COc1ccc(C(=O)NN/C=C/C(=O)c2ccc(Br)cc2)cc1	.	.	-4.0	-16.0	.	.
COc1ccc(C)cc1N(C(=O)c1ccco1)C(C(=O)NC1CCCC1)c1ccc(N2CCOCC2)cc1 (stereo not drawn)	-0.4	52.0*	-7.8	-4.7	10.2	-6.1
O=C(N/N=C(\c1ccccc1)c1cccnc1)c1cccc(F)c1	315.4*	31.5	2.8	-10.8	43.9	67.2*
COc1ccc(NS(=O)(=O)c2ccc3c(c2)Cc2ccccc2-3)cn1	28.3*	-7.0	1.7	6.2	-29.4	1.1
Oc1c(Cl)cc(Cl)cc1/C=N/NC(=S)NC1CC2C=CC1C2 (stereo not drawn)	132.5*	35.5	3.0	0.6	2.6	0.7
O=C(CN1CCC(n2nnc3cc(F)ccc32)CC1)NCCc1ccccc1	-0.2	52.9*	-0.5	6.3	-5.8	4.6
Cn1c(=O)c(Nc2ccc(O)cc2)c2c3c(cccc31)C(=O)c1ccccc1-2	-0.5	16.8	-42.4	64.5*	7.6	-5.3
COc1ccc(CNC(=O)CSC(=S)N2CCCC2)cc1	1.9	.	-3.8	1.6	-18.4	.
c1ccc2nc(-c3ccncc3)ccc2c1	-1.5	16.4	-6.9	-3.8	-44.5	-4.3
Cc1cccc(C)c1OCc1nnc(SCC(=O)Nc2ccc(N3CCOCC3)cc2)o1	0.1	54.4*	-1.9	-2.3	-5.0	0.4
CC(C)c1nc2sc3c(=O)[nH]cnc3c2c2c1CCC2	-1.1	0.1	18.7	-0.3	-15.6	-10.9
C(#Cc1ccccc1)C[N+]1(CC#Cc2ccccc2)CCCC1	-0.7	-4.8	8.7	8.6	-20.7	2.6
Cc1ccc(N/C(N)=N/c2nc3c(c(=O)[nH]2)CCCC3)c(C)c1	0.6	21.4	-1.0	4.3	-25.7	2.6
CCOc1ccc(Nc2nc(N)nc(CCl)n2)cc1	-1.0	27.7	3.4	-1.6	-41.8	98.9*
COc1ccc(CNC(=O)c2cc3c(=O)n4cccc(C)c4nc3n(CC3CCCO3)c2=N)cc1 (stereo not drawn)	-0.5	16.5	-40.6	7.6	-1.3	6.3
C=CCC[C@H](Cc1ccc(F)cc1)C(=O)OC[C@@H](Cc1c[nH]c2ccccc12)NC(=O)[C@@H](CC=C)CC(=O)N[C@@H](CO)Cc1ccccc1	19.0	.	15.3	2.7	3.7	.
SMILES	PfHsp40 rescue	VHR inh abs	PrPC TRFRET	MazF activator	PrP UTR inh	BJeLR viability
CCOC(=O)C(=O)NC1CC=CCC1c1ccc2c(c1)OCO2 (stereo not drawn)	0.0	.	-1.0	-0.7	-14.4	.
COc1ccc(C(=O)C=CNNC(=O)c2ccc(Cl)cc2)cc1	-0.1	58.3*	6.2	0.7	-15.0	3.1
Cc1c(Cl)cccc1-c1ccc(/C=N/n2cnnc2)o1	-1.0	58.8*	-3.6	-4.7	-2.4	1.6
CCOC(=O)CN1C(=O)N[C@@H](c2cccc(F)c2)C(C(=O)OC)=C1C	40.5*	.	1.6	2.8	-19.5	-1.6
CC1(C(=O)Nc2cccc(Oc3ccccc3)c2)CCN1C1Cc2ccccc2C1 (stereo not drawn)	.	.	-4.8	.	.	.
COc1ccc(CCNC(=O)c2ccc(S(=O)(=O)N(C)c3ccccc3)cc2)cc1OC	-0.1	52.0*	3.2	4.8	-20.8	-7.1
CCC(C(=O)Nc1ccncc1)c1ccccc1 (stereo not drawn)	-1.3	-11.2	-2.4	-0.4	-12.8	5.8
Oc1ccc(CN2CCCc3ccccc32)c2cccnc12	38.2*	-2.4	.	1.4	-13.0	-4.4
CCc1nnc(NC(=O)CCC(=O)N2CCN(Cc3ccc(C)cc3C)CC2)s1	-1.0	55.6*	5.0	3.4	-3.2	9.1
O=C(CSc1ccc(-c2ccccn2)nn1)N1CCCCC1	134.8*	10.8	0.1	6.0	-35.5	-11.2
CN(C)S(=O)(=O)c1cccc(CNCC2COc3ccccc3O2)c1 (stereo not drawn)	0.0	10.0	-3.0	-18.1	-9.5	3.6
COc1ccc(NC(=O)c2ccc(-c3ccc([N+](=O)[O-])cc3)o2)cc1	0.3	6.3	-20.9	-0.1	-32.2	-7.7
CCc1ccccc1N(C(=O)c1cccs1)C1C=CS(=O)(=O)C1 (stereo not drawn)	33.6*	9.6	-5.9	1.1	-5.5	-6.5
O=C(OCC(=O)c1c[nH]c2ccccc12)c1ccc([N+](=O)[O-])s1	-5.2	-6.4	-24.0	12.5	-28.5	-4.5
Cc1nc2sccn2c(=O)c1S(=O)(=O)NC(C)c1ccccc1 (stereo not drawn)	-1.1	9.4	-7.5	1.3	-1.4	-2.4
C/C(=N\Nc1ccc([N+](=O)[O-])cc1)c1ccc(O)cc1	180.0*	18.5	-3.1	4.8	-54.8	-1.9
CC(C)C(=O)NN(C(=O)c1ccccc1)c1ccccc1	0.1	27.0	3.1	4.2	-15.3	-3.0
Cc1nn2c(N3CCN(C4CCCC4)CC3)cc(C(C)(C)C)nc2c1-c1ccccc1	0.3	51.4*	0.3	0.4	-28.9	-13.3
C[C@H]1[C@@H](N(C)CC2CCCCC2)CC[C@@]23CCCN2C(=O)CCC[C@@H]13	.	.	1.2	.	.	.
Cc1ccc2nc3c(cc(C(=O)NC4CCCCC4)c(=N)n3C3CCCCC3)c(=O)n2c1	-0.8	11.8	-17.1	7.6	-29.9	3.2
O=C(Nc1ccc(OC(F)(F)F)cc1)Nc1c(-c2ccc(C(F)(F)F)cc2)nc2ncccn12	.	.	5.9	.	.	.
COC(=O)CN(C)C(=O)c1ccc(OC)c(OC2CCN(C(C)C)CC2)c1	-0.4	57.0*	-3.1	5.6	-18.2	-0.4
CCN1CCCCC(NC(=O)c2ccc(C)cc2)C1=O (stereo not drawn)	.	.	10.8	.	.	.
Cc1ccc(CN2C(=O)C(F)(F)Oc3ccc(C)cc32)cc1	.	.	11.2	.	.	.
Cc1ccccc1Oc1ccc2c(c1)[C@@H]1C[C@H](N(C)C(=O)c3ccco3)[C@H]([C@H](C)O)C(=O)N1CC2	.	.	3.0	0.1	.	.
COc1ccccc1NC(=O)Cc1nnc(SCC(=O)NC2CCCCC2C)n1C (stereo not drawn)	1.4	25.2	-2.5	4.8	-20.2	-9.1
